Laboratory results taken from PubChem BioAssay (NCATS).
Inconclusive results are not listed. Entries that show only a call come without a potency. Values without a mark were called inactive. Calls of active or inactive are those of the source. Unless noted, calls come from the whole dose curve.

Columns and labels:
[1] = qHTS for Inhibitors of the Functional Ribonucleoprotein Complex (vRNP) of Lassa (LASV) Arenavirus: LASV Primary Screen - GLuc reporter signal (AID 1347082; calls by dose curve; tested in HEK293 reporter line; note: nearly all actives have a fitted effect of over 60% in size)
[2] = qHTS for Inhibitors of the Functional Ribonucleoprotein Complex (vRNP) of Lassa (LASV) Arenavirus: Viability assay - alamar blue signal for LASV Primary Screen (AID 1347083; calls by dose curve; tested in HEK293 reporter line; note: nearly all actives have a fitted effect of over 80% in size)
[3] = qHTS for Inhibitors of the Functional Ribonucleoprotein Complex (vRNP) of Lymphocytic Choriomeningitis Arenaviruses (LCMV): Viability assay - alamar blue signal for LCMV Primary Screen (AID 1347085; calls by dose curve; tested in HEK293 reporter line; note: nearly all actives have a fitted effect of over 80% in size)
[4] = molecular target: Nucleoprotein (Lymphocytic choriomeningitis virus (strain Armstrong)) (UniProt P09992); assay: qHTS for Inhibitors of the Functional Ribonucleoprotein Complex (vRNP) of Lymphocytic Choriomeningitis Arenaviruses (LCMV): LCMV Primary Screen - GLuc reporter signal (AID 1347086); note: nearly all actives have a fitted effect of over 70% in size
Potency is the fitted concentration of half-maximal effect.

Sequence of Nucleoprotein (Lymphocytic choriomeningitis virus (strain Armstrong)) (P09992 whole entry, looked up): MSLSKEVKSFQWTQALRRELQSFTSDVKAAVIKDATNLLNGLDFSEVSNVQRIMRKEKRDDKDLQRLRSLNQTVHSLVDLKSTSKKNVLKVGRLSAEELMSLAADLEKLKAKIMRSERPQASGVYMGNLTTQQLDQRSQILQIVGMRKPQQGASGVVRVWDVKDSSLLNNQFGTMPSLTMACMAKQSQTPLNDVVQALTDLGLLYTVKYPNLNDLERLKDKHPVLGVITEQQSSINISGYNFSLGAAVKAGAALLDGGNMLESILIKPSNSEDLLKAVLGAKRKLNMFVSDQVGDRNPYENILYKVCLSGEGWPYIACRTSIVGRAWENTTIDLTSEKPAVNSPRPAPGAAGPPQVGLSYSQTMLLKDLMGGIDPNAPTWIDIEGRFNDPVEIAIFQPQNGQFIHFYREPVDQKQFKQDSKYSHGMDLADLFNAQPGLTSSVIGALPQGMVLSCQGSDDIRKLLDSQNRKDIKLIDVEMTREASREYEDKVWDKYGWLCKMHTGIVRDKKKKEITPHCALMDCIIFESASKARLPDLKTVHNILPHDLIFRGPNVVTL

SMILES | Potency [1] | Potency [2] | Potency [3] | Potency [4]
CCCCCCCCCCC(C)=O | inactive | inactive | inactive | inactive
O=C(CCc1ccc(O)cc1)c1c(O)cc(O)cc1O[C@@H]1O[C@H](CO)[C@H](O)[C@H](O)[C@H]1O | inactive | inactive | inactive | inactive
COc1c2c(nc3ccccc13)OC(C(C)(O)COC(C)=O)C2 (stereo not given) | inactive | inactive | inactive | inactive
CC(C)=CCC/C(C)=C/CC/C(C)=C/COc1ccc2ccc(=O)oc2c1 | inactive | inactive | inactive | inactive
CC(C)CN(C[C@H](O)[C@H](Cc1ccccc1)NC(=O)O[C@H]1CCOC1)S(=O)(=O)c1ccc(N)cc1 | inactive | inactive | inactive | inactive
CC1CCC(=O)O1 (stereo not given) | inactive | inactive | inactive | inactive
O=C(OCC#CCSc1nnc(-c2cccc3ccccc23)o1)c1cc2ccccc2s1 | inactive | inactive | inactive | inactive
C=C1C(=O)O[C@H]2C[C@]3(C)C([C@@H](OC(=O)/C(C)=C/C)[C@H]12)[C@](C)(O)CC[C@H]3O (stereo not given in full) | inactive | inactive | inactive | inactive
COc1c(Br)cc(Br)cc1C(=O)O | inactive | inactive | inactive | inactive
O=C(NCO)c1cccnc1 | inactive | inactive | inactive | inactive
CC1(C)CC(=O)c2cc(O)ccc2O1 | inactive | inactive | inactive | inactive
CC(C)=CCC/C(C)=C/C(=O)O | inactive | inactive | inactive | inactive
C/C=C(/C)C(=O)O[C@H]1[C@@H](O)c2c(ccc3ccc(=O)oc23)OC1(C)C | inactive | inactive | inactive | inactive
CC(C)=CCC[C@](C)(O[C@@H]1O[C@H](CO)[C@@H](O)[C@H](O)[C@H]1O)[C@H]1CC[C@]2(C)[C@@H]1[C@H](O)C[C@@H]1[C@@]3(C)CC[C@H](O[C@@H]4O[C@H](CO)[C@@H](O)[C@H](O)[C@H]4O[C@@H]4O[C@H](CO)[C@@H](O)[C@H](O)[C@H]4O)C(C)(C)[C@@H]3[C@@H](O)C[C@]12C | inactive | inactive | inactive | inactive
CCOC(=O)c1cccc(C(=O)OCC)n1 | inactive | inactive | inactive | inactive
CC(C)C1=CC2=CC[C@@H]3[C@](C)(CCC[C@@]3(C)C(=O)O)[C@H]2CC1 | inactive | inactive | inactive | inactive
COc1cccc(OC)c1 | inactive | inactive | inactive | inactive
CN[C@H]1[C@@H](O[C@@H]2[C@H](O[C@@H]3[C@@H](O)[C@@H](O)[C@@H](N=C(N)N)[C@@H](O)[C@@H]3N=C(N)N)O[C@H](C)[C@@]2(O)C=O)O[C@@H](CO)[C@@H](O)[C@H]1O | inactive | inactive | inactive | inactive
COc1ccc(CC(=O)c2ccc(OC3OC(CO)C(O)C(O)C3O)cc2O)cc1 (stereo not given) | inactive | inactive | inactive | inactive
COc1cc(O)cc2c1[C@@H]1Oc3c(ccc(O)c3CC=C(C)C)[C@@H]1CO2 | inactive | inactive | inactive | inactive

SMILES | Potency [1] | Potency [2] | Potency [3] | Potency [4]
C=C1CC23C[C@H]4[C@@H]5[C@@]6(C)C[C@H](OC(=O)c7ccccc7)[C@@H](OC(C)=O)[C@]57[C@@H]2[C@@H](OC(C)=O)[C@H]1[C@@H](O)[C@H]3[C@H]7N4C6 | inactive | inactive | inactive | inactive
CCCC1CCCC(=O)O1 (stereo not given) | inactive | inactive | inactive | inactive
CC(=O)O | inactive | inactive | inactive | inactive
C[C@]12C=CC(=O)N[C@@H]1CC[C@H]1[C@H]3CC[C@@H](C(=O)Nc4cc(C(F)(F)F)ccc4C(F)(F)F)[C@@]3(C)CC[C@@H]12 | inactive | inactive | inactive | inactive
CC(=O)c1ccc(C)cc1 | inactive | inactive | inactive | inactive
CC(C)=CCC/C(C)=C/COc1c2ccoc2cc2oc(=O)ccc12 | inactive | inactive | inactive | inactive
CC/C=C\CCCCCO | inactive | inactive | inactive | inactive
COc1cc(/C=C/C(=O)OC[C@H]2O[C@H](OC3(CO)OC(CO)C(O)C3O)[C@H](O)[C@@H](O)[C@@H]2O)ccc1O (stereo not given in full) | inactive | inactive | inactive | inactive
C=C1CCC(OC(C)=O)C2(C)CCC3C(C)C(=O)OC3C12O (stereo not given) | inactive | inactive | inactive | inactive
CCC1CCC(=O)O1 (stereo not given) | inactive | inactive | inactive | inactive
O=C(O)[C@H]1O[C@H](Oc2cc3oc(-c4ccccc4)cc(=O)c3c(O)c2O)[C@H](O)[C@@H](O)[C@H]1O | inactive | inactive | inactive | inactive
CC(C)c1cc(C(=O)N2Cc3ccc(CN4CCN(C)CC4)cc3C2)c(O)cc1O | 0.968 µM (active) | 0.544 µM (active) | 0.685 µM (active) | 0.485 µM (active)
CC1(C)O[C@@H]1COc1c2ccoc2cc2oc(=O)ccc12 | inactive | inactive | inactive | inactive
C[C@@H]1O[C@@H](OC2C(O)C(OCCc3ccc(O)c(O)c3)OC(CO)C2OC(=O)/C=C/c2ccc(O)c(O)c2)[C@H](O)[C@H](O)[C@H]1O (stereo not given in full) | inactive | inactive | inactive | inactive
COc1c2c(c3c(c1OC)c(=O)c1ccccc1n3C)OCO2 | inactive | inactive | inactive | inactive
CC(C)CC(=O)[C@@H](O)Cc1ccc(O)cc1 | inactive | inactive | inactive | inactive
CC(=O)OC1C(OC(C)=O)C2C(C)CC3OC(=O)C(C)C3CC2(C)C1OC(C)=O (stereo not given) | inactive | inactive | inactive | inactive
CC(=O)N1CCN(c2ccc(OCc3nn(C)c(C)c3-c3cccc4c(CCCOc5cc(C)c(Cl)c(C)c5)c(C(=O)O)n(Cc5cccnc5)c34)cc2)CC1 | inactive | inactive | inactive | inactive
COc1cc2c(c(OC)c1OC)-c1c(cc3c(c1OC)OCO3)[C@@H](OC(C)=O)[C@H](C)[C@H](C)C2 | inactive | inactive | inactive | inactive
COc1cc(O)c(C(C)=O)c2c1C=CC(C)(C)O2 | inactive | inactive | inactive | inactive

SMILES | Potency [1] | Potency [2] | Potency [3] | Potency [4]
O=C1C=C(c2ccccc2)CO1 | inactive | inactive | inactive | inactive
CC1=C2C(=O)OC(c3ccoc3)C2(C)CCC1 (stereo not given) | inactive | inactive | inactive | inactive
N[C@H](C(=O)O)c1ccc(O)c(C(=O)O)c1 | inactive | inactive | inactive | inactive
CC(C)N1[N]C(=C2C=c3cc(O)ccc3=N2)c2c(N)ncnc21 | 2.73 µM (active) | 0.685 µM (active) | 1.09 µM (active) | 0.611 µM (active)
Cn1c2c(c(=O)c3ccccc31)CCC(C)(C)O2 | inactive | inactive | inactive | inactive
CC(C)CNC(=O)/C=C/C=C/CCCCCC/C=C/c1ccc2c(c1)OCO2 | inactive | inactive | inactive | inactive
COc1cc(C(=O)O)ccc1O | inactive | inactive | inactive | inactive
C=C[C@]1(C)C=C2C(=O)C[C@H]3C(C)(C)CCC[C@]3(C(=O)O)[C@@]2(O)CC1 | inactive | inactive | inactive | inactive
CC1(C)C=Cc2c(ccc(C(=O)/C=C/c3ccccc3)c2O)O1 | inactive | inactive | inactive | inactive
O=C(O)Cn1ccnc1 | inactive | inactive | inactive | inactive
COc1cc2oc(=O)c3c4c(cc5ccc(c1CCN(C)C)c2c53)OCO4 | inactive | inactive | inactive | inactive
O=c1c(O)c(-c2ccc(O[C@@H]3O[C@H](CO)[C@@H](O)[C@H](O)[C@H]3O)c(O)c2)oc2cc(O)cc(O)c12 | inactive | inactive | inactive | inactive
CC1=CCC[C@@H]2[C@@](C)(CC/C(C)=C/C(=O)O)[C@H](C)CC[C@@]12C | inactive | inactive | inactive | inactive
CCCCOC(=O)C(=O)OCCCC | inactive | inactive | inactive | inactive
CCOC(=O)/C=C/c1ccccc1 | inactive | inactive | inactive | inactive
CC1=CC2OC3CC4OC(=O)C=CC=CC(C(C)O)OCC(O)C5(C)OC5C(=O)OCC2(CC1O)C4(C)C31CO1 (stereo not given) | inactive | inactive | inactive | inactive
COc1cc(OC)c2c(-c3ccccc3)cc(=O)oc2c1 | inactive | inactive | inactive | inactive
O=C1c2cc(CO)cc(O)c2C(=O)c2c(O[C@@H]3OC(CO)[C@@H](O)[C@@H](O)[C@@H]3O)cccc21 (stereo not given in full) | inactive | inactive | inactive | inactive
Cc1ccc2oc3ccccc3c(=O)c2c1 | inactive | inactive | inactive | inactive
CC(C)NC(=O)NC(C)C | inactive | inactive | inactive | inactive
